Measurements as given in the supplement of paper PMC4466140.

Each binder was assayed against AgAbp1 (assay: SPOT peptide array binding signal intensity (averaged, normalized) (arbitrary units (background-subtracted, floor 0; scale differs between SH3 domains)); higher = stronger binding of the SH3 domain to the peptide).
Procedure, shortened: (§1)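 GST-fused SH3 domains, from four yeast species, were produced in E. coli BL21(DE3) and captured on glutathione Sepharose. Membranes of cellulose carrying synthetic 15-mer peptides, in which cysteines had been replaced by serines, were exposed to each domain at 10 μg/ml overnight at 4°C in TBS-based blocking buffer. After anti-GST antibody, an HRP anti-mouse secondary and luminol, spots were imaged and quantified using Genespotter. Binding signal is normalized and background-subtracted spot intensity, averaged over replicates, in arbitrary units that differ between domains.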

Binder | SPOT peptide array binding signal intensity
SAPDIPPRSPNRNAH | ≤ 0

What follows are binders tested against AgBbc1 in the same assay as above.
Procedure, shortened: as §1

Binder | SPOT peptide array binding signal intensity
SAPDIPPRSPNRNAH | 498

Each binder was assayed against AgBem1-D1 in the same assay as above.
Procedure, shortened: as §1

Binder | SPOT peptide array binding signal intensity
SAPDIPPRSPNRNAH | ≤ 0

Each binder was assayed against AgBzz1-D1 in the same assay as above.
Procedure, shortened: as §1

Binder | SPOT peptide array binding signal intensity
SAPDIPPRSPNRNAH | 34.5

These binders were tested against AgBzz1-D2 in the same assay as above.
Procedure, shortened: as §1

Binder | SPOT peptide array binding signal intensity
SAPDIPPRSPNRNAH | ≤ 0

Each binder was assayed against AgCyk3 in the same assay as above.
Procedure, shortened: as §1

Binder | SPOT peptide array binding signal intensity
SAPDIPPRSPNRNAH | ≤ 0

The binders below were run against AgFus1 in the same assay as above.
Procedure, shortened: as §1

Binder | SPOT peptide array binding signal intensity
SAPDIPPRSPNRNAH | ≤ 0

These binders were tested against AgHof1 in the same assay as above.
Procedure, shortened: as §1

Binder | SPOT peptide array binding signal intensity
SAPDIPPRSPNRNAH | ≤ 0

The binders below were run against AgHse1 in the same assay as above.
Procedure, shortened: as §1

Binder | SPOT peptide array binding signal intensity
SAPDIPPRSPNRNAH | ≤ 0

What follows are binders tested against AgLsb1 in the same assay as above.
Procedure, shortened: as §1

Binder | SPOT peptide array binding signal intensity
SAPDIPPRSPNRNAH | 324

The binders below were run against AgLsb4 in the same assay as above.
Procedure, shortened: as §1

Binder | SPOT peptide array binding signal intensity
SAPDIPPRSPNRNAH | 328

Each binder was assayed against AgMyo5 in the same assay as above.
Procedure, shortened: as §1

Binder | SPOT peptide array binding signal intensity
SAPDIPPRSPNRNAH | ≤ 0

What follows are binders tested against AgNbp2 in the same assay as above.
Procedure, shortened: as §1

Binder | SPOT peptide array binding signal intensity
SAPDIPPRSPNRNAH | 3.5

These binders were tested against AgRvs167 in the same assay as above.
Procedure, shortened: as §1

Binder | SPOT peptide array binding signal intensity
SAPDIPPRSPNRNAH | 36.3

Each binder was assayed against AgSho1 in the same assay as above.
Procedure, shortened: as §1

Binder | SPOT peptide array binding signal intensity
SAPDIPPRSPNRNAH | ≤ 0

The binders below were run against AgSla1-D1-D2 in the same assay as above.
Procedure, shortened: as §1

Binder | SPOT peptide array binding signal intensity
SAPDIPPRSPNRNAH | ≤ 0

Each binder was assayed against AgSla1-D3 in the same assay as above.
Procedure, shortened: as §1

Binder | SPOT peptide array binding signal intensity
SAPDIPPRSPNRNAH | ≤ 0

The binders below were run against CaAbp1-D1 in the same assay as above.
Procedure, shortened: as §1

Binder | SPOT peptide array binding signal intensity
SAPDIPPRSPNRNAH | ≤ 0

These binders were tested against CaAbp1-D2 in the same assay as above.
Procedure, shortened: as §1

Binder | SPOT peptide array binding signal intensity
SAPDIPPRSPNRNAH | 4.5

What follows are binders tested against CaBbc1 in the same assay as above.
Procedure, shortened: as §1

Binder | SPOT peptide array binding signal intensity
SAPDIPPRSPNRNAH | 575

These binders were tested against CaBem1-D1 in the same assay as above.
Procedure, shortened: as §1

Binder | SPOT peptide array binding signal intensity
SAPDIPPRSPNRNAH | 1

The binders below were run against CaBzz1-D1 in the same assay as above.
Procedure, shortened: as §1

Binder | SPOT peptide array binding signal intensity
SAPDIPPRSPNRNAH | 85

These binders were tested against CaBzz1-D2 in the same assay as above.
Procedure, shortened: as §1

Binder | SPOT peptide array binding signal intensity
SAPDIPPRSPNRNAH | ≤ 0

The binders below were run against CaCyk3 in the same assay as above.
Procedure, shortened: as §1

Binder | SPOT peptide array binding signal intensity
SAPDIPPRSPNRNAH | 3

These binders were tested against CaFus1 in the same assay as above.
Procedure, shortened: as §1

Binder | SPOT peptide array binding signal intensity
SAPDIPPRSPNRNAH | ≤ 0

These binders were tested against CaHof1 in the same assay as above.
Procedure, shortened: as §1

Binder | SPOT peptide array binding signal intensity
SAPDIPPRSPNRNAH | ≤ 0

What follows are binders tested against CaHse1 in the same assay as above.
Procedure, shortened: as §1

Binder | SPOT peptide array binding signal intensity
SAPDIPPRSPNRNAH | 9.75

Each binder was assayed against CaLsb1 in the same assay as above.
Procedure, shortened: as §1

Binder | SPOT peptide array binding signal intensity
SAPDIPPRSPNRNAH | 0.25

The binders below were run against CaLsb4 in the same assay as above.
Procedure, shortened: as §1

Binder | SPOT peptide array binding signal intensity
SAPDIPPRSPNRNAH | 4890

These binders were tested against CaMyo5 in the same assay as above.
Procedure, shortened: as §1

Binder | SPOT peptide array binding signal intensity
SAPDIPPRSPNRNAH | ≤ 0

The binders below were run against CaNbp2 in the same assay as above.
Procedure, shortened: as §1

Binder | SPOT peptide array binding signal intensity
SAPDIPPRSPNRNAH | ≤ 0

What follows are binders tested against CaRvs167 in the same assay as above.
Procedure, shortened: as §1

Binder | SPOT peptide array binding signal intensity
SAPDIPPRSPNRNAH | 321

These binders were tested against CaRvs167-3 in the same assay as above.
Procedure, shortened: as §1

Binder | SPOT peptide array binding signal intensity
SAPDIPPRSPNRNAH | 1

Each binder was assayed against CaSho1 in the same assay as above.
Procedure, shortened: as §1

Binder | SPOT peptide array binding signal intensity
SAPDIPPRSPNRNAH | ≤ 0

These binders were tested against CaSla1-D1-D2 in the same assay as above.
Procedure, shortened: as §1

Binder | SPOT peptide array binding signal intensity
SAPDIPPRSPNRNAH | 290

The binders below were run against CaSla1-D3 in the same assay as above.
Procedure, shortened: as §1

Binder | SPOT peptide array binding signal intensity
SAPDIPPRSPNRNAH | ≤ 0

What follows are binders tested against ScAbp1 in the same assay as above.
Procedure, shortened: as §1

Binder | SPOT peptide array binding signal intensity
SAPDIPPRSPNRNAH | 4.5

Each binder was assayed against ScBbc1 in the same assay as above.
Procedure, shortened: as §1

Binder | SPOT peptide array binding signal intensity
SAPDIPPRSPNRNAH | 35.8

These binders were tested against ScBem1-D1 in the same assay as above.
Procedure, shortened: as §1

Binder | SPOT peptide array binding signal intensity
SAPDIPPRSPNRNAH | ≤ 0

What follows are binders tested against ScBzz1-D1 in the same assay as above.
Procedure, shortened: as §1

Binder | SPOT peptide array binding signal intensity
SAPDIPPRSPNRNAH | ≤ 0

These binders were tested against ScBzz1-D2 in the same assay as above.
Procedure, shortened: as §1

Binder | SPOT peptide array binding signal intensity
SAPDIPPRSPNRNAH | ≤ 0

What follows are binders tested against ScCyk3 in the same assay as above.
Procedure, shortened: as §1

Binder | SPOT peptide array binding signal intensity
SAPDIPPRSPNRNAH | ≤ 0

The binders below were run against ScFus1 in the same assay as above.
Procedure, shortened: as §1

Binder | SPOT peptide array binding signal intensity
SAPDIPPRSPNRNAH | ≤ 0

Each binder was assayed against ScHof1 in the same assay as above.
Procedure, shortened: as §1

Binder | SPOT peptide array binding signal intensity
SAPDIPPRSPNRNAH | ≤ 0

These binders were tested against ScHse1 in the same assay as above.
Procedure, shortened: as §1

Binder | SPOT peptide array binding signal intensity
SAPDIPPRSPNRNAH | 17.5

These binders were tested against ScLsb1 in the same assay as above.
Procedure, shortened: as §1

Binder | SPOT peptide array binding signal intensity
SAPDIPPRSPNRNAH | 763

What follows are binders tested against ScLsb2 in the same assay as above.
Procedure, shortened: as §1

Binder | SPOT peptide array binding signal intensity
SAPDIPPRSPNRNAH | 1090

Each binder was assayed against ScLsb3 in the same assay as above.
Procedure, shortened: as §1

Binder | SPOT peptide array binding signal intensity
SAPDIPPRSPNRNAH | 5380

The binders below were run against ScLsb4 in the same assay as above.
Procedure, shortened: as §1

Binder | SPOT peptide array binding signal intensity
SAPDIPPRSPNRNAH | 936

The binders below were run against ScMyo3 in the same assay as above.
Procedure, shortened: as §1

Binder | SPOT peptide array binding signal intensity
SAPDIPPRSPNRNAH | ≤ 0

What follows are binders tested against ScMyo5 in the same assay as above.
Procedure, shortened: as §1

Binder | SPOT peptide array binding signal intensity
SAPDIPPRSPNRNAH | ≤ 0

These binders were tested against ScNbp2 in the same assay as above.
Procedure, shortened: as §1

Binder | SPOT peptide array binding signal intensity
SAPDIPPRSPNRNAH | 57

What follows are binders tested against ScPex13 in the same assay as above.
Procedure, shortened: as §1

Binder | SPOT peptide array binding signal intensity
SAPDIPPRSPNRNAH | 130

What follows are binders tested against ScRvs167 in the same assay as above.
Procedure, shortened: as §1

Binder | SPOT peptide array binding signal intensity
SAPDIPPRSPNRNAH | 1360

The binders below were run against ScSho1 in the same assay as above.
Procedure, shortened: as §1

Binder | SPOT peptide array binding signal intensity
SAPDIPPRSPNRNAH | 13.5

What follows are binders tested against ScSla1-D1-D2 in the same assay as above.
Procedure, shortened: as §1

Binder | SPOT peptide array binding signal intensity
SAPDIPPRSPNRNAH | 134

The binders below were run against ScSla1-D3 in the same assay as above.
Procedure, shortened: as §1

Binder | SPOT peptide array binding signal intensity
SAPDIPPRSPNRNAH | ≤ 0

The binders below were run against SpAbp1-D1 in the same assay as above.
Procedure, shortened: as §1

Binder | SPOT peptide array binding signal intensity
SAPDIPPRSPNRNAH | ≤ 0

These binders were tested against SpBbc1 in the same assay as above.
Procedure, shortened: as §1

Binder | SPOT peptide array binding signal intensity
SAPDIPPRSPNRNAH | 3.5

The binders below were run against SpBzz1-D1 in the same assay as above.
Procedure, shortened: as §1

Binder | SPOT peptide array binding signal intensity
SAPDIPPRSPNRNAH | ≤ 0

What follows are binders tested against SpBzz1-D2 in the same assay as above.
Procedure, shortened: as §1

Binder | SPOT peptide array binding signal intensity
SAPDIPPRSPNRNAH | ≤ 0
NFLRLLIGLPSQNEL | ≤ 0

These binders were tested against SpCyk3 in the same assay as above.
Procedure, shortened: as §1

Binder | SPOT peptide array binding signal intensity
SAPDIPPRSPNRNAH | ≤ 0
NFLRLLIGLPSQNEL | 7

The binders below were run against SpHof1 in the same assay as above.
Procedure, shortened: as §1

Binder | SPOT peptide array binding signal intensity
SAPDIPPRSPNRNAH | 0.75
NFLRLLIGLPSQNEL | 121

What follows are binders tested against SpHof1-2 in the same assay as above.
Procedure, shortened: as §1

Binder | SPOT peptide array binding signal intensity
SAPDIPPRSPNRNAH | ≤ 0
NFLRLLIGLPSQNEL | 31.5

These binders were tested against SpHof1-3 in the same assay as above.
Procedure, shortened: as §1

Binder | SPOT peptide array binding signal intensity
SAPDIPPRSPNRNAH | 1
NFLRLLIGLPSQNEL | 443

These binders were tested against SpHse1 in the same assay as above.
Procedure, shortened: as §1

Binder | SPOT peptide array binding signal intensity
SAPDIPPRSPNRNAH | 12
NFLRLLIGLPSQNEL | 3340

Each binder was assayed against SpLsb1 in the same assay as above.
Procedure, shortened: as §1

Binder | SPOT peptide array binding signal intensity
SAPDIPPRSPNRNAH | 540
NFLRLLIGLPSQNEL | ≤ 0

These binders were tested against SpLsb4 in the same assay as above.
Procedure, shortened: as §1

Binder | SPOT peptide array binding signal intensity
SAPDIPPRSPNRNAH | 6620
NFLRLLIGLPSQNEL | ≤ 0

Each binder was assayed against SpMyo1 in the same assay as above.
Procedure, shortened: as §1

Binder | SPOT peptide array binding signal intensity
SAPDIPPRSPNRNAH | ≤ 0
NFLRLLIGLPSQNEL | 0.5

These binders were tested against SpNbp2 in the same assay as above.
Procedure, shortened: as §1

Binder | SPOT peptide array binding signal intensity
SAPDIPPRSPNRNAH | 59.5
NFLRLLIGLPSQNEL | 52.5

These binders were tested against SpPex13 in the same assay as above.
Procedure, shortened: as §1

Binder | SPOT peptide array binding signal intensity
SAPDIPPRSPNRNAH | ≤ 0
NFLRLLIGLPSQNEL | 52

These binders were tested against SpRvs167 in the same assay as above.
Procedure, shortened: as §1

Binder | SPOT peptide array binding signal intensity
SAPDIPPRSPNRNAH | 1600
NFLRLLIGLPSQNEL | 9.83

These binders were tested against SpSla1-D1-D2 in the same assay as above.
Procedure, shortened: as §1

Binder | SPOT peptide array binding signal intensity
SAPDIPPRSPNRNAH | ≤ 0
NFLRLLIGLPSQNEL | 4

The binders below were run against SpSla1-D3 in the same assay as above.
Procedure, shortened: as §1

Binder | SPOT peptide array binding signal intensity
SAPDIPPRSPNRNAH | ≤ 0
NFLRLLIGLPSQNEL | 8
